Source: PubChem BioAssay AID779 (Sanford-Burnham Center for Chemical Genomics, 2007)
Values without a mark were called inactive. No rule for the calls is given here.

Experiment: PLAP enzyme activity inhibition – biochemical, colorimetric, counter-screen, dose response (AID 779)
Conditions: colorimetric OD read-out

| Compound | IC50 [µM] |
| --- | --- |
| Cc1cc2cc(CNC(=O)c3ccc(S(=O)(=O)N4CCCCC4)cc3)ccc2n1C | > 50 |
| Cc1cc(C)n(CNc2nc(C(F)(F)F)cs2)n1 | > 50 |
| CCn1nc(-c2ccccc2)c2nc3ccccc3nc21 | > 50 |
| CN(C)c1ccc(/C=C/C=C2/SC(=S)N(c3ccccc3)C2=O)cc1 | > 50 |
| COc1ccc(/C=c2\sc3nc(-c4ccccc4)c(-c4ccccc4)n3c2=O)cc1OC | > 50 |
| COc1cc(/C=C2\SC(=S)N(Nc3ccccc3)C2=O)cc(OC)c1OC | > 50 |
| Cc1ccc(S(=O)(=O)/C(C#N)=C/c2c(N3CCOCC3)nc3ccccn3c2=O)cc1 | > 50 |
| CCn1c2ccc(Cl)cc2c2nc3ccccc3nc21 | > 50 |
| CCOc1ccc(/C=C/C2=Cc3c(sc(NC(=O)CSc4n[nH]c(N)n4)c3C#N)C(C)(C)C2)cc1 | > 50 |
| O=C(CCN1C(=O)/C(=C/C=C/c2ccccc2)SC1=S)Nc1nccs1 | > 50 |
| Oc1c(C=C2N=c3ccccc3=N2)sc(=S)n1-c1ccc(F)cc1 | > 50 |
| Oc1c(N=Nc2ccccn2)ccc2ccccc12 | > 50 |
| CC1Cc2ccccc2N1Cc1nc2cc(C(F)(F)F)ccc2c(=O)[nH]1 (stereo not drawn) | > 50 |
| COc1ccccc1N1CSC2=C(C#N)C(c3ccc(SC)cc3)CC(=O)N2C1 (stereo not drawn) | > 50 |
| Cn1cc([N+](=O)[O-])c(C(=O)Nc2ccc3c(c2)OCCO3)n1 | > 50 |
| CCCCN1C(=O)/C(=C/C=C2\N(C)c3ccccc3C2(C)C)SC1=S | > 50 |
| Cc1cc2ccccc2n1CCNC(=O)c1ccccc1 | > 50 |
| CSc1ccccc1N=Cc1nc(-c2ccccc2)oc1O | > 50 |
